Only some compounds are listed: those with a hit (about 3% of all), similar ones and a draw of the others.
PPC-1+TRAIL kill = kills PPC-1 cancer cells in the presence of TRAIL; PPC-1 cells + TRAIL, ATPLite viability luminescence; cell killing (% activity), % at 4 µM or 5 µM; AID 1443; 220,000 tested, 0.41% active;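 active means cell killing above 50% in the first pass at 4 µM, then a duplicate retest at 5 µM averaging 50% or more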;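 further: plate controls were cells with TRAIL plus DMSO for no effect and medium-only wells lacking cells for full effect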
SENP8 block-1 = inhibitors of human SENP8 protease; 330,000 tested, 1.2% active; inhibition, % at 10 µM; purified SENP8, Z-RLRGG-aminoluciferin cleavage, luminescence; in the data active means inhibition above about 50%
Target sequence (Q96LD8 whole entry, looked up): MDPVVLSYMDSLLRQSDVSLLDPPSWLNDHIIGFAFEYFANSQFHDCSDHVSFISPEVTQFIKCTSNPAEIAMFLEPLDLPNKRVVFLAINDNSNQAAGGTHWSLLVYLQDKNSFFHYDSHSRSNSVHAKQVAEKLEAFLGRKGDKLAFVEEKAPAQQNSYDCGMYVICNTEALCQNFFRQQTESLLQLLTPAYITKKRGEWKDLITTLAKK
SENP6 inh = SENP6 protease inhibition; Recombinant SENP6 catalytic domain, aminoluciferin luminescence; 330,000 tested, 1.8% active; Q9GZR1; inhibition, % at 10 µM;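 active means inhibition above about 50% at the single tested dose, limit read from the data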;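 further: plate controls were DMSO wells with enzyme for no effect and DMSO wells lacking enzyme for full effect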
SENP8 block-2 = blocks human SENP8 cleavage of Nedd8 substrate. recombinant SENP8, Nedd8 substrate fluorescence. inhibition, % at 20 µM. 360,000 tested, 0.64% active. AID 602440; in the data active means inhibition mostly above about 40%, no sharp cut-off; inactive means mostly below about 27%
SENP7 block = blocks the human protease SENP7. recombinant SENP7, Z-RLRGG-aminoluciferin luminescence, 40 min. AID 434973. inhibition, % at 5 µM. Q9BQF6. 330,000 tested, 1.5% active;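 active means inhibition above about 50% at the single test dose, limit read from the data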;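 further: plate controls were DMSO with enzyme for no effect and no enzyme buffer wells for full effect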
TRAIL sens C8 = caspase-8 TRAIL sensitization | NB7+C8 cells + TRAIL, ATPlite viability luminescence | inhibition (viability loss, TRAIL sensitization), % at 10 µM | 360,000 tested, 1% active | AID 624354;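 active means compounds causing at least 50% loss of cell viability in the single-dose screen, relative to plate controls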
SENP8 conf = confirmation of human SENP8 protease inhibitors; shares compounds with SENP7 block; Recombinant SENP8, Z-RLRGG-aminoluciferin luminescence, 60 min; inhibition, % at 12.5 µM; 6,200 tested, 40% active;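 active means mean inhibition across replicates above about 50%, limit read from the data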
SENP6 confirm = confirmation of human SENP6 protease inhibitors | shares compounds with SENP7 block | recombinant SENP6, Z-RLRGG-aminoluciferin luminescence | inhibition, % at 12.5 µM | 6,200 tested, 58% active | AID 488915
SENP7 confirm = human SENP7 inhibition, confirmed; shares compounds with SENP7 block; recombinant SENP7, Z-RLRGG-aminoluciferin luminescence, 40 min; inhibition, % at 12.5 µM; 6,200 tested, 69% active
Casp3 SENP sel = inhibits human caspase-3 in SENP selectivity test; 6,200 tested, 60% active; purified caspase-3, Z-DEVD-aminoluciferin luminescence, 60 min; shares compounds with SENP7 block; inhibition, % at 12.5 µM;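 active means mean inhibition above about 50%, limit read from the data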;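 further: plate controls were enzyme with DMSO for no effect and wells without caspase-3 for full effect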
Target sequence (P42574 28-227 limits assumed): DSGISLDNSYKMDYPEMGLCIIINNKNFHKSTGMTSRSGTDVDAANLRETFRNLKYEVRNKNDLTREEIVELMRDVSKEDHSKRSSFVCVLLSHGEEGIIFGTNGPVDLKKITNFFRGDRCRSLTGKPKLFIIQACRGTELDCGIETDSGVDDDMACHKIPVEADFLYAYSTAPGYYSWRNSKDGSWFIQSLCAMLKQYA
SENP luc ctr = counter-screen for SENP inhibitors: luminescence interference | shares compounds with SENP7 block | Pre-incubated SENP8/Z-RLRGG-aminoluciferin, luciferase luminescence interference | inhibition, % at 12.5 µM | 6,200 tested, 39% active | AID 488919;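 active means mean inhibition above about 50% when retested at one dose, limit read from the data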;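 further: plate controls were DMSO wells with completed reaction for no effect and substrate without enzyme for full effect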
Starred values were filed as active, the others as inactive; i = inactive; x = not tested or not shown.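 How the source made its calls, unless noted: active means mean inhibition above about 50% in the one-dose retest (limit read from the data); inactive means the rest.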

SMILES | PPC-1+TRAIL kill | SENP8 block-1 | SENP6 inh | SENP8 block-2 | SENP7 block | TRAIL sens C8 | SENP8 conf | SENP6 confirm | SENP7 confirm | Casp3 SENP sel | SENP luc ctr
COc1ccc(/C=C/C(=O)c2ccc([N+](=O)[O-])o2)cc1OC | x | 3 | 5 | x | -5 | x | x | x | x | x | x
Fc1ccc(-c2noc(-c3ccc4c(c3)CCO4)n2)cc1 | 8 | 67* | 79* | 5 | 96* | 43 | 24 | 53* | 48 | 71* | 36
Cn1c(SCc2ccccc2Cl)nc2c1c(=O)[nH]c(=O)n2C | x | -6 | 2 | 20 | 0 | 9 | x | x | x | x | x
COc1ccc2nc(NC(=O)c3ccccc3O)sc2c1 | x | 86* | 84* | -290 | 82* | 78* | 42 | 38 | 70* | 60* | 5
CC(=O)c1ccc(NC(=O)c2cnn3ccccc23)cc1 | 33 | 27 | 56* | -20 | 37 | 3 | 33 | 32 | 73* | 73* | 60*
Cc1ccsc1C(=O)OCC(=O)Nc1sccc1C(N)=O | 20 | 48 | 38 | -1 | 67* | 22 | 56* | 58* | 79* | 67* | 24
CC(C)c1ccc(NC(=S)Nc2cccc3ccccc23)cc1 | x | 33 | 43 | -396 | 8 | 7 | x | x | x | x | x
Cc1nn(-c2ccccc2)c(C)c1/C=N/Nc1nc2ccccc2[nH]1 | 29 | 74* | 39 | -294 | 75* | 43 | 84* | 84* | 94* | 74* | 83*
COc1ccc(-c2c(-c3cc(OC)cc(OC)c3)n(C)c3ccc(Br)cc23)cc1 | x | 1 | -8 | -485 | -6 | 5 | x | x | x | x | x
CCN(CC)c1ccc(/C=N/NC(=O)c2ccco2)c(O)c1 | 47 | 30 | 59* | -450 | 63* | 45 | 37 | 59* | 86* | 60* | 65*
Cn1cc(Cl)c(C(=O)OCC(=O)Nc2cccc(Cl)c2)n1 | x | -9 | 51* | 4 | -12 | -2 | -1 | 7 | 4 | 5 | 0
c1ccc(C2=NNC(c3ccccn3)=NN2)nc1 | x | 74* | 78* | 25 | 30 | 6 | 3 | 89* | 100* | 96* | 75*
Cc1ccccc1N=Nc1c(N)n[nH]c1N | x | -2 | 4 | 33 | 2 | 9 | x | x | x | x | x
Nc1nc(N)c2nc(CNc3ccc(C(=O)NC(CCC(=O)O)C(=O)O)cc3)cnc2n1 (stereo not drawn) | x | 0 | 5 | x | 10 | x | x | x | x | x | x
O=[N+]([O-])c1ccc(SNc2ccccc2)c([N+](=O)[O-])c1 | x | x | x | 34 | x | -4 | x | x | x | x | x
Cc1ccc(S(=O)(=O)N2CCCCC2CCNC(=O)C(=O)Nc2ccccc2F)cc1 (stereo not drawn) | x | -4 | -16 | 8 | 6 | 23 | x | x | x | x | x
Cc1cc(=O)[nH]c(N/N=C/c2c(C)nn(-c3ccccc3)c2C)n1 | 20 | 5 | -14 | -12 | -3 | -7 | x | x | x | x | x
NC(=O)C1CCN(c2oc(-c3ccccc3F)nc2S(=O)(=O)c2ccc(Cl)cc2)CC1 | -19 | -3 | 1 | 14 | -2 | -7 | x | x | x | x | x
NC(=O)c1ccsc1NC(=O)CCc1ccccc1 | x | -4 | 19 | 12 | 14 | 8 | x | x | x | x | x
CC(=O)c1sc(NC(=O)c2cnc(Cl)c(Cl)c2)nc1C | x | 77* | 84* | -28 | 66* | 18 | 12 | 54* | 28 | 91* | 82*
CC1CCN(S(=O)(=O)c2ccc3c(c2)C(Cl)(Cl)C(=O)N3)CC1 | x | x | x | 12 | x | 4 | x | x | x | x | x
Cc1nn(C)c(=O)n1-c1ccc(OCc2ccccc2)cc1 | 1 | 41 | 74* | 20 | 76* | -2 | 55* | 56* | 86* | 90* | 69*
COc1cc(NC(=O)c2ccccc2)cc(OC)c1 | 15 | 12 | 54* | 5 | 47 | 21 | 18 | 18 | 68* | 65* | 49
O=C(NCCc1ccccc1F)c1ccc2c(c1)OCCO2 | x | 80* | 92* | -3 | 89* | 92* | 89* | 89* | 98* | 94* | 89*
CCNC(=O)C1(C)CCCN(Cc2cccc3c(OC)cc(C(=O)OCC)cc23)C1 (stereo not drawn) | x | x | x | -31 | x | -3 | x | x | x | x | x
SMILES | PPC-1+TRAIL kill | SENP8 block-1 | SENP6 inh | SENP8 block-2 | SENP7 block | TRAIL sens C8 | SENP8 conf | SENP6 confirm | SENP7 confirm | Casp3 SENP sel | SENP luc ctr
Cc1cccc(CNc2ccc(C(CC(N)=O)NC(=O)c3cccc(Br)c3)cc2[N+](=O)[O-])c1 (stereo not drawn) | 16 | -9 | -12 | 14 | 2 | 2 | x | x | x | x | x
Cc1nc2ccc(NC(=O)c3ccc(Cl)nc3)cc2s1 | 29 | -5 | 92* | 3 | 1 | -46 | 2 | -5 | -9 | 8 | -5
COC(=O)c1ccc(N/N=C/c2cc([N+](=O)[O-])cc(OC)c2O)cc1 | -10 | 29 | 34 | 35 | 17 | -1 | x | x | x | x | x
Cc1oc(-c2cccs2)cc1C(=O)N1CCCC(C)(C(=O)O)C1 (stereo not drawn) | x | x | x | -24 | x | -3 | x | x | x | x | x
Fc1ccc(COc2ccc(C(=S)N3CCCC3)cc2)cc1 | x | 38 | 62* | 12 | 40 | -3 | 60* | 54* | 76* | 46 | 28
Cc1cc(C(=O)Nc2ccc3c(c2)OCO3)no1 | x | 4 | 15 | 9 | 33 | -8 | x | x | x | x | x
Nc1[nH][nH]c(=O)c1N=Nc1cccc(Cl)c1 | 10 | 3 | -29 | 18 | 4 | -1 | x | x | x | x | x
O=C(N/N=C/c1ccccc1)c1n[nH]c2c1CCCC2 | 41 | 47 | 58* | -2 | 50* | 28 | 12 | 39 | 69* | 76* | 13
COC(=O)CC1C(=O)NCCN1C(=O)CSc1nc2ccc([N+](=O)[O-])cc2s1 (stereo not drawn) | 7 | 8 | 45 | 16 | 1 | 1 | x | x | x | x | x
Cc1cc(C)c2c(n1)SCC(=O)N2CC(=O)Nc1ccc(Br)c(C)c1 | x | 2 | -4 | 22 | 12 | 16 | x | x | x | x | x
COc1ccc(-c2nnc(-c3cccs3)o2)cc1OC | 24 | 45 | 63* | -318 | 68* | 11 | 58* | 56* | 86* | 81* | 20
O=S(=O)(Nc1ccc(O)c2ccccc12)c1cccs1 | x | 30 | 63* | 20 | 19 | 6 | 13 | 12 | -6 | -2 | -1
CCOC(=O)Cn1ccc(NC(=O)c2ccc3c(c2)OCO3)n1 | x | 1 | -16 | 6 | 9 | -4 | x | x | x | x | x

Bioassay records: PubChem BioAssay, Sanford-Burnham Center for Chemical Genomics
